Positions count from the first letter of the chain named.

7 sequences from PMC11006913 can be followed below.

Holding throughout (experiment): PBM; 200 nM protein, PBS
Holding throughout (settings): dsDNA, one strand shown

The target in assay [1] is HESX1 (Homo sapiens, UniProt Q9UBX0 95-180, R165K).
For assay [2], the target named is HESX1 (Homo sapiens, UniProt Q9UBX0 95-180).
Assay [3] concerns the target HESX1 (Homo sapiens, UniProt Q9UBX0 95-180, P111T).
Assay [4] concerns the target HESX1 (Homo sapiens, UniProt Q9UBX0 95-180, F115L).
Assay [5] has as its target HOXB4 (Homo sapiens, UniProt P17483 148-234).
In assay [6] the target is SHOX (Homo sapiens, UniProt O15266 103-189).
Sequence of SHOX (Homo sapiens, UniProt O15266 103-189) (O15266 103-189): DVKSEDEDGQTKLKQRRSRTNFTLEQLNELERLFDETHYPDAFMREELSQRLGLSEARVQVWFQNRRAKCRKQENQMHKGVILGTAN
In assay [7] the target is ALX4 (Homo sapiens, UniProt Q9H161 200-286).
Sequence of ALX4 (Homo sapiens, UniProt Q9H161 200-286) (Q9H161 200-286): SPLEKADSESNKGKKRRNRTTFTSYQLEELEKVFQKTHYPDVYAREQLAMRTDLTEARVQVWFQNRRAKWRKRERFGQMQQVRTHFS
The target of assay [8] is ALX4 (Homo sapiens, UniProt Q9H161 200-286, Q225E).
Sequence of ALX4 (Homo sapiens, UniProt Q9H161 200-286, Q225E) (Q9H161 200-286 Q225E): as the sequence (Q9H161 200-286) above, with Q26E counted along it
Assay [9] concerns the target HOXB4 (Homo sapiens, UniProt P17483 148-234, V174I).
In assay [10] the target is T1, NKX2-6 (Homo sapiens, UniProt A6NCS4 118-204).
T1 sequence: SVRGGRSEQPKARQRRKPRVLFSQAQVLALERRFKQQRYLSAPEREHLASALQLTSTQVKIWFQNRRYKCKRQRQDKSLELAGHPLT

Assay [11] deals with SHOX (Homo sapiens, UniProt O15266 103-189, R173C).
Sequence of SHOX (Homo sapiens, UniProt O15266 103-189, R173C) (O15266 103-189 R173C): as the sequence (O15266 103-189) above, with R71C counted along it
For assay [12], the target named is T2, NKX2-6 (Homo sapiens, UniProt A6NCS4 118-204, F151L).
T2 sequence: T1 sequence with F34L

Assay [13] deals with CRX (Homo sapiens, UniProt O43186 26-111).
Sequence of CRX (Homo sapiens, UniProt O43186 26-111) (O43186 26-111): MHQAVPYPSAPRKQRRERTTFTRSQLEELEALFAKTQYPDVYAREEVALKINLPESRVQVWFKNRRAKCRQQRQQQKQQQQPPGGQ
Assay [14] has as its target HOXA4 (Homo sapiens, UniProt Q00056 201-287, W262R).
Assay [15] deals with HOXA4 (Homo sapiens, UniProt Q00056 201-287, R217L).
Sequence of HOXA4 (Homo sapiens, UniProt Q00056 201-287, R217L) (Q00056 201-287 R217L): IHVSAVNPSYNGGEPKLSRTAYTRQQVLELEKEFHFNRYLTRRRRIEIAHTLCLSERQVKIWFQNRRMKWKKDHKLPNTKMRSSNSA
Assay [16] deals with CRX (Homo sapiens, UniProt O43186 26-111, E42D).
Sequence of CRX (Homo sapiens, UniProt O43186 26-111, E42D) (O43186 26-111 E42D): as the sequence (O43186 26-111) above, with E17D counted along it
Assay [17] has as its target HOXA4 (Homo sapiens, UniProt Q00056 201-287).
Assay [18] addresses CRX (Homo sapiens, UniProt O43186 26-111, R41L).
For assay [19], the target named is HOXA4 (Homo sapiens, UniProt Q00056 201-287, W262F).
Sequence of HOXA4 (Homo sapiens, UniProt Q00056 201-287, W262F) (Q00056 201-287 W262F): as the sequence (Q00056 201-287 R217L) above, with L17R, W62F counted along it
Assay [20] deals with HOXA2 (Homo sapiens, UniProt O43364 129-215, R185T).
Sequence of HOXA2 (Homo sapiens, UniProt O43364 129-215, R185T) (O43364 129-215 R185T): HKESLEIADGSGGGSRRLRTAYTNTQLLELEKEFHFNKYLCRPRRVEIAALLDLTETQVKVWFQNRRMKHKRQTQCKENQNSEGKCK
For assay [21], the target named is HOXA2 (Homo sapiens, UniProt O43364 129-215, R185K).
Sequence of HOXA2 (Homo sapiens, UniProt O43364 129-215, R185K) (O43364 129-215 R185K): as the sequence (O43364 129-215 R185T) above, with T57K counted along it
Assay [22] concerns the target VAX1 (Homo sapiens, UniProt Q5SQQ9 86-172).
Assay [23] addresses VAX1 (Homo sapiens, UniProt Q5SQQ9 86-172, T142I).
In assay [24] the target is HOXA2 (Homo sapiens, UniProt O43364 129-215, Y150S).
Sequence of HOXA2 (Homo sapiens, UniProt O43364 129-215, Y150S) (O43364 129-215 Y150S): as the sequence (O43364 129-215 R185T) above, with Y22S, T57R counted along it
In assay [25] the target is HOXA2 (Homo sapiens, UniProt O43364 129-215).
Sequence of HOXA2 (Homo sapiens, UniProt O43364 129-215) (O43364 129-215): as the sequence (O43364 129-215 R185T) above, with T57R counted along it
Assay [26] concerns the target VAX1 (Homo sapiens, UniProt Q5SQQ9 86-172, K157R).

Sequence of HESX1 (Homo sapiens, UniProt Q9UBX0 95-180) (Q9UBX0 95-180): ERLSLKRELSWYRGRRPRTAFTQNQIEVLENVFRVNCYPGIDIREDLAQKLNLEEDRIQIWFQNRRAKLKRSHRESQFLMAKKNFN
Sequence of HESX1 (Homo sapiens, UniProt Q9UBX0 95-180, R165K) (Q9UBX0 95-180 R165K): as the sequence (Q9UBX0 95-180) above, with R71K counted along it
Sequence of HOXB4 (Homo sapiens, UniProt P17483 148-234, V174I) (P17483 148-234 V174I): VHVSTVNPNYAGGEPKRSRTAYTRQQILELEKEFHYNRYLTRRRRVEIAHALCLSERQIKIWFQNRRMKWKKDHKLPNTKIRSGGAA
Sequence of CRX (Homo sapiens, UniProt O43186 26-111, R41L) (O43186 26-111 R41L): as the sequence (O43186 26-111) above, with R16L counted along it
Sequence of HESX1 (Homo sapiens, UniProt Q9UBX0 95-180, P111T) (Q9UBX0 95-180 P111T): as the sequence (Q9UBX0 95-180) above, with P17T counted along it
Sequence of HOXB4 (Homo sapiens, UniProt P17483 148-234) (P17483 148-234): as the sequence (P17483 148-234 V174I) above, with I27V counted along it
Sequence of HOXA4 (Homo sapiens, UniProt Q00056 201-287) (Q00056 201-287): as the sequence (Q00056 201-287 R217L) above, with L17R counted along it
Sequence of HOXA4 (Homo sapiens, UniProt Q00056 201-287, W262R) (Q00056 201-287 W262R): as the sequence (Q00056 201-287 R217L) above, with L17R, W62R counted along it
Sequence of VAX1 (Homo sapiens, UniProt Q5SQQ9 86-172, K157R) (Q5SQQ9 86-172 K157R): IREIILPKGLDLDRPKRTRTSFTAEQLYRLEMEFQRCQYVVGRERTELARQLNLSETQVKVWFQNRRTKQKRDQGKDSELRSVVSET
Sequence of VAX1 (Homo sapiens, UniProt Q5SQQ9 86-172) (Q5SQQ9 86-172): as the sequence (Q5SQQ9 86-172 K157R) above, with R72K counted along it
Sequence of HESX1 (Homo sapiens, UniProt Q9UBX0 95-180, F115L) (Q9UBX0 95-180 F115L): as the sequence (Q9UBX0 95-180) above, with F21L counted along it
Sequence of VAX1 (Homo sapiens, UniProt Q5SQQ9 86-172, T142I) (Q5SQQ9 86-172 T142I): as the sequence (Q5SQQ9 86-172 K157R) above, with T57I, R72K counted along it

With ATTAGTGC, the binding signal was 9.5 upbm affinity estimate (log intensity, higher = more binding, comparable within an allelic series) in assay [1]; 9.81 upbm affinity estimate (log intensity, higher = more binding, comparable within an allelic series) in assay [2]; 8.71 upbm affinity estimate (log intensity, higher = more binding, comparable within an allelic series) in assay [3]; 6.94 upbm affinity estimate (log intensity, higher = more binding, comparable within an allelic series) in assay [4].
As to ATTCATAA, the binding signal in [1] is 7.97 upbm affinity estimate (log intensity, higher = more binding, comparable within an allelic series); in assay [2], 8.03 upbm affinity estimate (log intensity, higher = more binding, comparable within an allelic series); in [3], 7.62 upbm affinity estimate (log intensity, higher = more binding, comparable within an allelic series).
With AGCCTGGG, the binding signal in assay [5] is 7.59 upbm affinity estimate (log intensity, higher = more binding, comparable within an allelic series); in [6], 7.06 upbm affinity estimate (log intensity, higher = more binding, comparable within an allelic series); in assay [7] it was 7.98 upbm affinity estimate (log intensity, higher = more binding, comparable within an allelic series); in assay [8], 8.23 upbm affinity estimate (log intensity, higher = more binding, comparable within an allelic series); in assay [9] it was 7.58 upbm affinity estimate (log intensity, higher = more binding, comparable within an allelic series); in assay [10] it was 8.48 upbm affinity estimate (log intensity, higher = more binding, comparable within an allelic series). Further, the binding signal is 7.22 upbm affinity estimate (log intensity, higher = more binding, comparable within an allelic series) in assay [11] and 9.24 upbm affinity estimate (log intensity, higher = more binding, comparable within an allelic series) in [12].
As for CAGGACCC, the binding signal is 7.14 upbm affinity estimate (log intensity, higher = more binding, comparable within an allelic series) in assay [5]; 8.22 upbm affinity estimate (log intensity, higher = more binding, comparable within an allelic series) in [13]; 9.96 upbm affinity estimate (log intensity, higher = more binding, comparable within an allelic series) in [14]; 7.85 upbm affinity estimate (log intensity, higher = more binding, comparable within an allelic series) in [7]; 8.07 upbm affinity estimate (log intensity, higher = more binding, comparable within an allelic series) in assay [8]; 9.81 upbm affinity estimate (log intensity, higher = more binding, comparable within an allelic series) in [15]. In addition, the binding signal is 7.15 upbm affinity estimate (log intensity, higher = more binding, comparable within an allelic series) in assay [9]; 8.19 upbm affinity estimate (log intensity, higher = more binding, comparable within an allelic series) in assay [16]; 9.67 upbm affinity estimate (log intensity, higher = more binding, comparable within an allelic series) in [17]; 8.24 upbm affinity estimate (log intensity, higher = more binding, comparable within an allelic series) in assay [18]; 9.89 upbm affinity estimate (log intensity, higher = more binding, comparable within an allelic series) in assay [19].
For the sequence GATCATTA, the binding signal in assay [5] is 13.4 upbm affinity estimate (log intensity, higher = more binding, comparable within an allelic series); in [13], 10.8 upbm affinity estimate (log intensity, higher = more binding, comparable within an allelic series); in assay [14] it was 10.5 upbm affinity estimate (log intensity, higher = more binding, comparable within an allelic series); in assay [20] it was 12.5 upbm affinity estimate (log intensity, higher = more binding, comparable within an allelic series); in [15], 12.4 upbm affinity estimate (log intensity, higher = more binding, comparable within an allelic series); in [9] it was 14.1 upbm affinity estimate (log intensity, higher = more binding, comparable within an allelic series). The binding signal is 10.7 upbm affinity estimate (log intensity, higher = more binding, comparable within an allelic series) in [16]; 13.3 upbm affinity estimate (log intensity, higher = more binding, comparable within an allelic series) in [21]; 14.1 upbm affinity estimate (log intensity, higher = more binding, comparable within an allelic series) in assay [17]; 13 upbm affinity estimate (log intensity, higher = more binding, comparable within an allelic series) in assay [22]; 13.1 upbm affinity estimate (log intensity, higher = more binding, comparable within an allelic series) in assay [23]; 10.9 upbm affinity estimate (log intensity, higher = more binding, comparable within an allelic series) in assay [24]. For the same sequence, the binding signal in assay [18] is 10.4 upbm affinity estimate (log intensity, higher = more binding, comparable within an allelic series); in assay [19], 11.9 upbm affinity estimate (log intensity, higher = more binding, comparable within an allelic series); in assay [25], 12.6 upbm affinity estimate (log intensity, higher = more binding, comparable within an allelic series); in [26], 13 upbm affinity estimate (log intensity, higher = more binding, comparable within an allelic series).
For the sequence CTCAATTC, the binding signal in [1] was 7.54 upbm affinity estimate (log intensity, higher = more binding, comparable within an allelic series); in assay [2] it was 7.59 upbm affinity estimate (log intensity, higher = more binding, comparable within an allelic series); in [3], 7.26 upbm affinity estimate (log intensity, higher = more binding, comparable within an allelic series).
On to GCCCAGAC, for which the binding signal is 7.49 upbm affinity estimate (log intensity, higher = more binding, comparable within an allelic series) in assay [5]; 8.35 upbm affinity estimate (log intensity, higher = more binding, comparable within an allelic series) in assay [13]; 7.68 upbm affinity estimate (log intensity, higher = more binding, comparable within an allelic series) in [9]; 8.45 upbm affinity estimate (log intensity, higher = more binding, comparable within an allelic series) in [16]; 8.39 upbm affinity estimate (log intensity, higher = more binding, comparable within an allelic series) in assay [18].
